High-throughput results as filed in PubChem BioAssay.
The list is not random: actives were taken first. Their share in the collection is about 0.9%.
RECQ1 inh-1 – qHTS Assay for Inhibitors of RecQ-Like Dna Helicase 1 (RECQ1). RECQ1 DNA unwinding, red fluorescence kinetic read. ATP-dependent DNA helicase Q1 (Homo sapiens), P46063. hit rate 0.54% among 240,000. Potency, µM (doses to about 57.3 µM), without a hit: top-dose activity, negative = inhibition, usual class: inhibitors. AID 2549, 2010;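 note: plate controls were vehicle for no effect and no enzyme for full effect; nearly all actives have a fitted effect of over 30% in size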
Target sequence (P46063 whole entry, looked up): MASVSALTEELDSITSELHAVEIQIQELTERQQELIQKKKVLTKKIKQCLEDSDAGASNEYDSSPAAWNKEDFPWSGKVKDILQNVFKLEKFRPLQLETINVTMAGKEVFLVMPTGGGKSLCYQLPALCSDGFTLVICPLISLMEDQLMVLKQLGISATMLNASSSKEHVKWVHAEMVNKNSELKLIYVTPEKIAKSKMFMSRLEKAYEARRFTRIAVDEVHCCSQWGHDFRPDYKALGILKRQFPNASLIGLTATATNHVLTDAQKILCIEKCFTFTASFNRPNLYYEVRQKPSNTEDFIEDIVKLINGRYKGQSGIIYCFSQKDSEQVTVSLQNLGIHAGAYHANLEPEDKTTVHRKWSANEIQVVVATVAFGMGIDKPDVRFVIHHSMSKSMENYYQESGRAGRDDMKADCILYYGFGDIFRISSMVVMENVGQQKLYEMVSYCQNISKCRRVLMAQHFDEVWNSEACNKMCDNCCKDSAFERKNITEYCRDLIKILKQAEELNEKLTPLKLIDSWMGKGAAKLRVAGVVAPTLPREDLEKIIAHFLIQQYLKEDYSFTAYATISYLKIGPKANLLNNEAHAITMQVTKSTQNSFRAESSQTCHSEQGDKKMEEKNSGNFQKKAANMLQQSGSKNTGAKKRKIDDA
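50 nM RECQ1T1 preincubated 15 min with compound in Tris pH 8.0 buffer with MgCl2, DTT, Tween-20 and 2.5 ug/ml poly(dI-dC); started with 200 nM TAMRA/BHQ-2 forked duplex and 2 mM ATP. Unwinding read as fluorescence (525/598 nm), two reads 2 h apart.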
BLM helicase inh – qHTS Assay for Inhibitors of Bloom's syndrome helicase (BLM); RecQ-like DNA helicase BLM (Homo sapiens), P54132; recombinant BLM DNA unwinding, fluorescence dequenching; Potency, µM (highest dose often 56.1 µM), without a hit: top-dose activity change, negative = inhibition, most hits filed as inhibitors; hit rate 0.2% among 350,000; AID 2528, 2010;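 note: plate controls were vehicle for no effect and no enzyme for full effect; nearly all actives have a fitted effect of over 35% in size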
APEX1 inh – qHTS Assay for Inhibitors of the Human Apurinic/apyrimidinic Endonuclease 1 (APE1) | Potency, µM (titrated, usually from 65.8 µM), inactives show at the top dose activity change, negative = inhibition, hits mostly inhibitors | recombinant APE1, TAMRA/BHQ-2 abasic DNA cleavage fluorescence | hit rate 0.35% among 350,000 | DNA repair nuclease/redox regulator APEX1 (Homo sapiens), P27695;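 note: plate controls were vehicle for no effect and reference inhibitor for full effect; nearly all actives have a fitted effect of over 55% in size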
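Activity was derived from the fluorescence gain between first and third kinetic reads (60 s intervals, ex 525/em 598 nm) after 50 nM THF-abasic TAMRA/BHQ-2 duplex was added to 0.75 nM APE1 preincubated 15 min with compound.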
RGS12 GoLoco inh – qHTS Assay for Inhibitors of RGS12 GoLoco Motif Activity (Red Fluorophore); Gai1:RGS12 GoLoco peptide FP, rhodamine, 10 min; Guanine nucleotide-binding protein G(i) subunit alpha-1 (Homo sapiens), P63096; Potency, µM (series often up to 61.6 µM), without a hit: at the top dose activity, negative = inhibition, actives largely listed as inhibitors; hit rate 0.44% among 230,000; AID 880, 2007; active = well fitted inhibition curve with a large enough effect, not every such curve was filed as active; inactive = no such curve, though single readings can be large or run the other way; note: nearly all actives have a fitted effect of over 30% in size
TRb-SRC2 inh – qHTS for Inhibitors of the Interaction of Thyroid Hormone Receptor and Steroid Receptor Coregulator 2; Potency, µM (series often up to 106 µM), for the others: at the highest dose activity change, negative = inhibition, usual class: inhibitors; hit rate 0.065% among 280,000; TRbeta-SRC2 peptide binding, fluorescence polarization; receptor liganded with 1 µM T3; Thyroid hormone receptor beta (Homo sapiens), P10828;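 note: plate controls were bound peptide for no effect and peptide without receptor for full effect; nearly all actives have a fitted effect of over 50% in size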
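Assay buffer: 20 mM Tris-HCl, 100 mM NaCl, 10% glycerol, 1 mM EDTA, 0.01% NP-40, 1 mM DTT, 1 uM T3, 5% DMSO; TRb LBD 0.6 uM, Texas Red SRC2 20 nM; FP after 5 hr.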
TexasRed fluor – Total Fluorescence Counterscreen for Inhibitors of the Interaction of Thyroid Hormone Receptor and Steroid Receptor Coregulator 2; hit rate 0.29% among 280,000; TRb/SRC2 Texas Red total fluorescence interference; Potency, µM (titrated, usually from 106 µM), without a hit: top-dose fluorescence change, negative = quenching; active = well fitted curve in either direction with a large enough effect; inconclusive = small, poorly fitted or top-dose-only effect
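Human TRβ ligand-binding domain (0.6 uM) and Texas Red SRC2 peptide (20 nM) in Tris buffer with 1 uM T3 and 5% DMSO were incubated with pinned compound for 5 hr at ambient temperature. Total fluorescence was computed as S + 2P (555/632 nm).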
RECQ1 inh conf – Confirmation qHTS Assay for Inhibitors of RecQ-Like Dna Helicase 1 (RECQ1). RECQ1 helicase DNA unwinding, fluorescence. hit rate 28% among 610. Potency, µM (doses to about 229 µM), without a hit: at the highest dose activity change, negative = inhibition, actives largely listed as inhibitors. shares compounds with RECQ1 inh-1. AID 2708, 2010; note: nearly all actives have a fitted effect of over 45% in size
RECQ1 ADP FP – Counterscreen for RECQ1 Inhibitors: ADP Fluorescence Polarization Displacement Assay; shares compounds with RECQ1 inh-1; ADP fluorescence polarization displacement counterscreen; Potency, µM (doses to about 228 µM), without a hit: at the highest dose activity change, negative = inhibition, actives largely listed as inhibitors; hit rate 27% among 530; note: nearly all actives have a fitted effect of over 45% in size
RECQ1 inh-2 – Confirmation qHTS Assay for Inhibitors of RecQ-Like Dna Helicase 1 (RECQ1) - Round 2 Cherry Picks; Potency, µM (titrated, usually from 119 µM), for the others: top-dose activity, negative = inhibition, actives largely listed as inhibitors; recombinant RECQ1 DNA unwinding, red fluorescence; hit rate 15% among 1,100; shares compounds with RECQ1 inh-1; note: nearly all actives have a fitted effect of over 50% in size
* = called active by the depositor; i = inactive; ? = inconclusive; . = not tested or not shown; ! = not active in a repeat; [ ] = another dose, or the depositor's remark. Unless noted, calls come from the whole dose curve; as a rule, active = well fitted curve in the direction sought with a large enough effect; inconclusive = small, poorly fitted or top-dose-only effect, or another doubt; inactive = no such curve, though single readings can be large; an effect the other way counts as inactive or inconclusive. Unless noted, % is set by controls: 0 for no effect and ±100 for the full control effect; potency is the fitted concentration of half-maximal effect.

SMILES	RECQ1 inh-1	BLM helicase inh	APEX1 inh	RGS12 GoLoco inh	TRb-SRC2 inh	TexasRed fluor	RECQ1 inh-2	others
CCC(=O)N1C2=C(c3ccccc3[C@@H]1CC(=O)Nc1ccc3ccccc3c1)[C@@H]1C(=O)N(c3ccccc3)C(=O)[C@@H]1[C@H](C)C2	2%[11.5 µM]	2%[12.4 µM]	-3%[12.4 µM]	-6%[14.2 µM]	-6%[11.2 µM]	1%[11.2 µM]	.
CCOC(=O)/C=C/CCC/C=C/C(=O)c1ccccc1	-15%	-3%	-16%	-7%	0%	-1%	.
O=C(O)CCC(=O)Nc1nc2nccc(-c3ccccc3)n2n1	-25%	9%	?	i	-4%	-2%	.	RECQ1 inh conf=?;RECQ1 ADP FP=-2%
CC(C)(C)n1ncc2c(=O)n(Cc3cccc(C(F)(F)F)c3Cl)cnc21	.	.	-1%	.	.	.	.
COc1ccc(C)cc1NC(=O)c1ccc2nc(Cc3ccccc3)oc2c1	.	-8%	.	.	5%	1%	.
Cc1c(C)n(C(=O)CSc2nc3ccccc3[nH]2)c2ccccc12	8.9µM*	-11%	14µM*	10%	4%	-1%	35µM*	RECQ1 inh conf=50µM*;RECQ1 ADP FP=3%[91.9 µM]
CC(=O)Nc1ccc(S(=O)(=O)NCc2ccc3c(c2)cc(C)n3C)cc1	32µM*	-24%	-8%	-21%	-27%	?	50µM*
O=C(CCn1c(=O)c2cccn2c2ccc(F)cc21)NCc1ccccc1F	.	1%	.	.	5%	8%	.
Cc1ccc(C)c(CN2C(=O)C3CCCN3c3ccc(S(=O)(=O)N4CCOCC4)cc32)c1 (stereo unspecified)	-6%	-6%	-3%	112%	9%	-2%	.
CN(C)CC1CCn2c(c(C3=C(c4cn(C)c5ccccc45)C(=O)NC3=O)c3ccccc32)C1 (stereo unspecified)	?	-5%	-5%	.	7%	-4%	79µM*
O=[N+]([O-])c1cccc2cn[nH]c12	1%	4%	-10%	10%	-6%	-6%	.
Cc1nc(-c2ccc(C)c(N3CCN(C(=O)Nc4ccccc4C(F)(F)F)CC3)c2)no1	.	1%	.	.	3%	2%	.
COc1ccc(NC(=O)CN(C)C(=O)c2cccc(Oc3ccccc3)c2)cc1	.	.	-9%	.	.	.	.
O=C(O)c1cc(O)c2c(c1)C(=O)c1cccc(O)c1C2=O	3.2µM*!	35µM*!	0.32µM*	-10%	1%	?	.	RECQ1 inh conf=126µM*;RECQ1 ADP FP=7.9µM*
Cc1ccc(NC(=O)CSCC#N)cc1Cl	28µM*	4%	18%	-2%	-4%	1%	0%
